Screening data as filed in PubChem BioAssay.
Pf Dd2 growth: P. falciparum Dd2 growth inhibition; SYBR Green, 72 h; stronger effect = lower value; 2.3% of 94,000 active; activity change, % at 10 µM; in the data active = activity change below about -80%; inconclusive = no clear call, values can overlap the other calls
C diff HTS: blocks growth of Clostridium difficile; Clostridium difficile clinical isolate growth, OD600, 24 h; stronger effect = lower value; growth activity, negative = inhibition, % at 16 µg/mL (by protocol); 0.25% of 86,000 active;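 active = mean growth activity at or below -80% and every replicate also at or below -80%; inconclusive = mean at or below -80% but some replicate above -80%; inactive = mean growth activity above -80%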
Of the large screens only hits and unclear results are named; the others gave an inactive call. Most compounds without a hit are left out; they make up all but 2.3% or so of the library.

CCCC#Cc1ccc([C@H]2[C@H]3CN(S(=O)(=O)c4ccccc4C)CCCCN3[C@H]2CO)cc1	none
C[C@@H]1CCCCO[C@H](CN(C)C(=O)Cc2ccccc2)[C@@H](C)CN([C@@H](C)CO)C(=O)c2cc(NC(=O)Nc3ccc4c(c3)OCO4)ccc2O1	Pf Dd2 growth -83.8
C[C@H]1CN([C@@H](C)CO)S(=O)(=O)c2ccc(C3=CCCC3)cc2O[C@H]1CN(C)S(C)(=O)=O	none (no result: C diff HTS)
COc1ccccc1-c1cccc(-c2nc(C(=O)Nc3nccs3)cc3c2[C@H](CCO)N(C(C)=O)C3)c1	Pf Dd2 growth -95.4
C[C@@H]1CCCCO[C@@H](CN(C)C(=O)Nc2ccc(C(F)(F)F)cc2)[C@H](C)CN([C@@H](C)CO)C(=O)c2cc(NC(=O)Nc3ccc(C(F)(F)F)cc3)ccc2O1	none
C[C@H]1CCCCO[C@@H](CN(C)C(=O)Nc2cccc3ccccc23)[C@@H](C)CN([C@@H](C)CO)C(=O)c2cc(NS(=O)(=O)c3ccc(F)cc3)ccc2O1	none
C[C@H]1CN([C@@H](C)CO)C(=O)c2cccc(NC(=O)Nc3ccc4c(c3)OCO4)c2O[C@@H]1CN(C)C(=O)Nc1ccc2c(c1)OCO2	none
C[C@H](CO)N1C[C@H](C)[C@H](CN(C)S(=O)(=O)c2ccccc2)Oc2cc(C#Cc3ccncc3)ccc2S1(=O)=O	none
C[C@@H]1CCCCO[C@H](CN(C)C(=O)Cc2ccccc2)[C@H](C)CN([C@H](C)CO)C(=O)c2cc(NC(=O)Nc3ccc(F)cc3)ccc2O1	Pf Dd2 growth -85.3
C[C@@H]1CN([C@@H](C)CO)C(=O)Cc2cc(NC(=O)Nc3ccc(F)cc3)ccc2O[C@@H]1CN(C)C(=O)Nc1ccc2c(c1)OCO2	none
Cc1ccccc1S(=O)(=O)N1CCCCN2[C@H](CO)[C@H](c3ccc(-c4ccccc4)cc3)[C@H]2C1	Pf Dd2 growth -82
CNC(=O)C[C@@H]1CC[C@H]2[C@@H](COc3ccc(NC(=O)Cc4cccs4)cc3C(=O)N2C)O1	none
O=C(c1cnccn1)N1CC(=O)N2[C@H](CO)[C@@H](c3ccc(C#CCc4ccccc4)cc3)[C@@H]2C1	none
O=C(NCC[C@H]1CC[C@H](NC(=O)C2CC2)[C@@H](CO)O1)Nc1ccc(C(F)(F)F)cc1	C diff HTS -99.4
Cc1ccc(S(=O)(=O)N(C)C[C@H]2OCCCC[C@H](C)Oc3ccc(NC(=O)c4ccccc4)cc3C(=O)N([C@H](C)CO)C[C@H]2C)cc1	Pf Dd2 growth -81.1 (no result: C diff HTS)
C[C@@H]1CN([C@@H](C)CO)C(=O)c2cc(NC(=O)Nc3ccc4c(c3)OCO4)ccc2O[C@@H](C)CCCCO[C@H]1CN(C)C(=O)Cc1ccccc1	none
C[C@@H]1CN([C@@H](C)CO)C(=O)CCCn2cc(nn2)CO[C@@H]1CN(C)Cc1ccc(Cl)c(Cl)c1	none
CC(C)NC(=O)NCC[C@H]1CC[C@H](NC(=O)CN(C)C)[C@@H](CO)O1	none (no result: C diff HTS)
C[C@@H]1CN([C@@H](C)CO)S(=O)(=O)c2ccc(C#Cc3ccncc3)cc2O[C@H]1CN(C)S(=O)(=O)c1ccc(F)cc1	Pf Dd2 growth -86.4
CCCNC(=O)N1CC2(CCN(Cc3cccc(OC)c3)CC2)c2c(n(C)c3cc(OC)ccc23)[C@@H]1CO	Pf Dd2 growth -88.7
C[C@@H]1CCCCO[C@H](CN(C)C(=O)Nc2cccc3ccccc23)[C@@H](C)CN([C@@H](C)CO)C(=O)c2cc(N(C)C)ccc2O1	Pf Dd2 growth -83
C[C@@H]1CN([C@@H](C)CO)C(=O)Cc2cc(NS(C)(=O)=O)ccc2O[C@@H]1CN(C)S(=O)(=O)c1ccccc1	none
C[C@H]1CCCCO[C@H](CN(C)C(=O)Nc2ccc(F)cc2)[C@@H](C)CN([C@@H](C)CO)C(=O)c2cc(NC(=O)C3CCCCC3)ccc2O1	Pf Dd2 growth -85.7
COc1cccc(S(=O)(=O)N2CC[C@@H]3[C@H](CO)Nc4ccc(C#Cc5ccccc5)cc4[C@@H]32)c1	none
C[C@@H]1CN([C@@H](C)CO)C(=O)c2cc(NC(=O)c3ccccc3)ccc2O[C@@H](C)CCCCO[C@H]1CN(C)C(=O)Nc1cccc2ccccc12	Pf Dd2 growth -81
CCCC#Cc1cnc2c(c1)C(=O)N([C@@H](C)CO)C[C@H](C)[C@@H](CN(C)Cc1ccccc1F)O2	none
COc1ccc2c3c([nH]c2c1)[C@@H](CO)N(Cc1cc(F)ccc1F)CC31CN(C(=O)CN(C)C)C1	Pf Dd2 growth -87.1
CC(=O)N(C)C[C@@H]1Oc2cc(C#Cc3ccncc3)ccc2S(=O)(=O)N([C@H](C)CO)C[C@@H]1C	none
COCC(=O)N1CCC2(CC1)CN(Cc1cc(F)ccc1F)[C@@H](CO)c1[nH]c3cc(OC)ccc3c12	none (no result: C diff HTS)
O=C(C[C@@H]1C=C[C@H](NC(=O)C2CCOCC2)[C@H](CO)O1)NCc1ccccc1Cl	none
C[C@@H]1CN([C@H](C)CO)C(=O)c2c(c3ccccc3n2C)-c2ccccc2CO[C@H]1CN(C)Cc1ccc(Oc2ccccc2)cc1	Pf Dd2 growth -86.9
C[C@@H]1CCCCO[C@H](CN(C)C(=O)Cc2ccccc2)[C@H](C)CN([C@H](C)CO)C(=O)c2cc(NC(=O)Nc3ccccc3)ccc2O1	Pf Dd2 growth -83.7 (no result: C diff HTS)
Cc1ccc(S(=O)(=O)N(C)C[C@H]2Oc3cc(C#Cc4ccncc4)ccc3S(=O)(=O)N([C@@H](C)CO)C[C@H]2C)cc1	Pf Dd2 growth -82.4
C[C@@H]1CCCCO[C@@H](CN(C)C(=O)Nc2ccccc2)[C@@H](C)CN([C@H](C)CO)C(=O)c2cc(NC(=O)Nc3ccc(C(F)(F)F)cc3)ccc2O1	none
C[C@@H]1CCCCO[C@@H](CN(C)C(=O)Nc2cccc3ccccc23)[C@@H](C)CN([C@H](C)CO)C(=O)c2cc(NC(=O)Nc3cccc4ccccc34)ccc2O1	none (no result: C diff HTS)
C[C@@H]1CCCCO[C@@H](CN(C)C(=O)Nc2cccc3ccccc23)[C@H](C)CN([C@H](C)CO)C(=O)c2cc(NC(=O)Nc3ccc4c(c3)OCO4)ccc2O1	Pf Dd2 growth -89.6
Cc1noc(C)c1NC(=O)Nc1ccc2c(c1)C(=O)N([C@H](C)CO)C[C@H](C)[C@@H](CN(C)Cc1ccc(Cl)c(Cl)c1)OCCCC[C@H](C)O2	none
COc1ccc2c3c(n(C)c2c1)[C@@H](CO)N(Cc1ccccc1OC)CC31CCN(C(=O)C2CC2)CC1	Pf Dd2 growth -83.4
COc1ccc(NC(=O)Nc2ccc3c(c2)[C@@H]2C[C@@H](CC(=O)N4CCN(C)CC4)O[C@H](CO)[C@@H]2O3)cc1	none
O=C(C1CCC1)N1CC(=O)N2[C@H](CO)[C@@H](c3ccc(C#CCc4ccccc4)cc3)[C@@H]2C1	Pf Dd2 growth -86
C[C@@H]1CN([C@@H](C)CO)C(=O)c2cc(NC(=O)C3CCCCC3)ccc2O[C@@H](C)CCCCO[C@@H]1CN(C)S(=O)(=O)c1ccccc1	none
C[C@@H]1CN([C@H](C)CO)C(=O)c2cc(NC(=O)Nc3ccc(C(F)(F)F)cc3)ccc2O[C@@H](C)CCCCO[C@H]1CN(C)C(=O)Nc1ccc(C(F)(F)F)cc1	none
CN(C)CC(=O)N1C[C@@H]2N[C@H](C1)C2c1ccc(-c2ccncc2)cc1 (stereo partly drawn)	none
C[C@H](CO)N1C[C@H](C)[C@@H](CN(C)Cc2ccc(Oc3ccccc3)cc2)Oc2ccc(NC(=O)Nc3ccc(F)cc3)cc2CC1=O	Pf Dd2 growth -82.1
CO[C@H]1CN(C)C(=O)c2ccc(NC(=O)Nc3ccc(Cl)cc3)cc2OC[C@H](C)N(C)C[C@@H]1C	none
C[C@@H]1CN([C@@H](C)CO)C(=O)c2c(c3ccccc3n2C)-c2ccccc2CO[C@@H]1CN(C)S(=O)(=O)c1ccccc1	none (no result: C diff HTS)
COc1cccc(S(=O)(=O)N(C)C[C@@H]2Oc3ncc(-c4cccc(C(=O)N(C)C)c4)cc3C(=O)N([C@@H](C)CO)C[C@@H]2C)c1	none
O=C(C1CCC1)N1CC(=O)N2[C@H](CO)[C@H](c3ccc(C#CCc4ccccc4)cc3)[C@H]2C1	none
